# Laboratory results taken from the supplement of paper PMC10105736.
# Experiments:
# Experiment in all cases: MAPPIT interaction score (arbitrary units); higher = stronger binary interaction signal, active = hit call of the paper;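 active = MAPPIT score above the 99th percentile of random reference set scores in the same batch; inactive = at or below it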
# CG9825 = settings: MAPPIT configuration: N-C; pair source set: screen_4
# CG8292 = settings: MAPPIT configuration: N-N; pair source set: Curagen_low_conf
# CROT = settings: MAPPIT configuration: N-N; pair source set: Curagen_high_conf
# CG9133 = settings: MAPPIT configuration: N-N; pair source set: screen_1
# GstT2 = settings: MAPPIT configuration: N-N; pair source set: screen_1
# CHES-1-like = settings: MAPPIT configuration: N-C; pair source set: screen_4
# Mf = settings: MAPPIT configuration: N-C; pair source set: screen_3
# mri = settings: MAPPIT configuration: N-N; pair source set: screen_1
# CG9676 = settings: MAPPIT configuration: N-N; pair source set: RRS
# CG9106 = settings: MAPPIT configuration: N-N; pair source set: screen_2
# CG9040 = settings: MAPPIT configuration: N-N; pair source set: Finley_Y2H
# CG8320 = settings: MAPPIT configuration: N-C; pair source set: screen_4
# 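Note: HEK293T cells with Epo stimulation, STAT-responsive firefly luciferase reporter, fold induction versus unstimulated cells divided by the larger fold induction of two negative controls lacking either bait or prey.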
binder,measurement,setting,value
CG8306 (protein) MASSPITDFYAGRNVFITGATGFVGVTIVEKLLRDVPNVGTLYLLMRAKKGKSVQERLEELKKNSVFDKFKELQLQSRLSKIVPIEGDVGLEHLGISPKDRQTLIDNVNVVFHSAATLDFFQSLKETTNINLRGTRRVVELCQQIKNLDALVHVSSAYVNAYLTKVEEKLYPAPEDPEKIIQLSETLNDDALKELEPKLLKDHPNTYTFTKHLAEHEVANVASKFPCGIVRPSMITAAWKEPIPGWTISKNGPQGFFMGASKGVLRRLPLDPSIIMDYIPIDVVVNGIITTGYYVNSLQAKNGGRPADLQIFHLTSSTYKPFRFELMTDKINSYLHDYPLNSAVWYPNLRLVKSLWVFRLSAILFHFIPAIILDLVTKIGGGRPILVRLHKNVWNSLNTLEKFIFTEWHFDSKRLLALSKTLNIVDKKKFFIDIGELAWDEYFSNTILGVRQYLSKEPIKNLEKARRKDKILLGLHVALQLSFWYGVFKLIVCLTGISTAKAALVLPVLYYLFGLL,MAPPIT interaction score,CG9825,-0.0656 (inactive)
Vha14-1 (protein) MALHSAIKGKLISVIGDEDTCVGFLLGGVGEINKNRHPNFMVVDKNTAVSELEDCFKRFLKRDDIDIILINQNCAELIRHVIDAHTSPVPAVLEIPSKDHPYDASKDSILRRARGMFNPEDLVR,MAPPIT interaction score,CG8292,-0.0476 (inactive)
Usp30 (protein) MESEKILMAAGVTVAAVVGAFVFWGPSGSRLRQRRGQIAGLHNFGLTCFLNTLLQAMAACPQFIAWLQLYNNASPDRKSLITSMLNTLEVVNGTHATLRGDPYSPGAVLRALNALGWVIPQEEHDAHELFHVLLTCLEEEAIRPQPLGCLSDALPTDNDDNSSLAGTATPVGGFRSFSSMAAGLGASQRIGDQPNRPSSAMLTDFLNMEYDESTSLQRLVRSEAHTPDSPASVCERDGNDRLGSVLLDAVSPGTPFGFPLVSNPDSLATPMLGGERSSRPRLPQSQQQQDEGLNRRVSSSCRSLERLHRGPGRVSIWSNMMPSQVAHPFQGAMGAQIVCNGCGSKSAVRYDKFDSITLNLPPQRRTGLSLGHLLSEYITSEDLSDVKCDSCNETTTHTKSVTFAKLPACLCIHVARTVWLPTGQVCKRKDYVHFPESLSMAPYSFVQPHLNSQAGTPWGSTMSLYSSSLPMNNGVGGGEGFGTMFPKNLYRLLAVVVHSGEANSGHFVTYRRGSLRNAHRWYYTSDTIVREVSIDEVLSVPAYLLFYDRGQQRQLNLR,MAPPIT interaction score,CROT,2.05 (inactive)
Tollo (protein) MLATTHMLYVLIATCVIPIFGAALSKTVLYQAPDECRWSGGGEHDITLVCHLRTINSELENTNFSVIQPQNTVRLRLECNDALFFQSSLSPDSFRSLVELRDLTIEYCKLGNLTDGSFRGLQELRNLTIRTHNGDWSTMSLEMASNSFVEFRQLERLDLSLNNIWLIPDGMVCPLKSLQHLNASYNKIQDISNFYFSASLSSRKARVCGSTLQSLDLSANKMVSLPTAMLSALGRLTHLNMAKNSMSFLADRAFEGLLSLRVVDLSANRLTSLPPELFAETKQLQEIYLRNNSINVLAPGIFGELAELLVLDLASNELNSQWINAATFVGLKRLMMLDLSANKISRLEAHIFRPLASLQILKLEDNYIDQLPGGIFADLTNLHTLILSRNRISVIEQRTLQGLKNLLVLSLDFNRISRMDQRSLVNCSQLQDLHLNDNKLQAVPEALAHVQLLKTLDVGENMISQIENTSITQLESLYGLRMTENSLTHIRRGVFDRMSSLQILNLSQNKLKSIEAGSLQRNSQLQAIRLDGNQLKSIAGLFTELPNLVWLNISGNRLEKFDYSHIPIGLQWLDVRANRITQLGNYFEIESELSLSTFDASYNLLTEITASSIPNSVEVLYLNDNQISKIQPYTFFKKPNLTRVDLVRNRLTTLEPNALRLSPIAEDREIPEFYIGHNAYECDCNLDWLQKVNRESRTQPQLMDLDQIHCRLAYARGSSHVSLIEAKSDDFLCKYASHCFALCHCCDFQACDCKMECPDRCSCYHDQSWTSNVVDCSRASYEQTLPSHIPMDSTQLYLDGNNFRELQSHAFIGRKRLKVLHLNHSRIEVLHNRTFYGLLELEVLQLQSNQLKALNGNEFQGLDNLQELYLQHNAIATIDTLTFTHLYHLKILRLDHNAITSFAVWNFLPSYLNELRLASNPWTCSCEFIDKLRDYINRHEYVVDKLKMKCDVISGNSTQQMVIYPGSGEPASLPVVQCSQTLPLGLDNNFNYAEQAGGENASNATSTKMILNQPPKLDYIPILVAILTAFIFVMICISLVFIFRQEMRVWCHSRFGVRLFYNAQKDVDKNEREKLFDAFVSYSSKDELFVNEELAPMLEMGEHRYKLCLHQRDFPVGGYLPETIVQAIDSSRRTIMVVSENFIKSEWCRFEFKSAHQSVLRDRRRRLIVIVLGEVPQKELDPDLRLYLKTNTYLQWGDKLFWQKLRFALPDVSSSQRSNVAGQSCHVPINHASYHHHHHVHQQAMPLPHSVHHHQQQFMLPPPPQQPGSFRRQPSLHQQQQQQQQIRGNNNTTQQQQQQQAALLMGGGSVGGPAPQMIPLAGGIQQQSLPLPPNQQPTPASRNLHM,MAPPIT interaction score,CG9133,1.51 (inactive)
same,MAPPIT interaction score,GstT2,2.34 (inactive)
Lasp (protein) MNKTCARCQKVVYPIEELKCLDKTWHKTCFKCTECGMTLNMKTYKGYNKMPYCEAHIPKAKATAIADTPELKRIAENTKIQSNVKYHADFEKAKGKFTQVADDPETLRIKQNTKHISNVAYHGDLEKKAAMEKQRGSAEVSDSSNESEYFSEQLAAEQFSQYAPTASPIPPAATTLHQQQQQLQHQQQQQYQQHQQQLQQQQHQHQHYLQQQQQTLPPPPIQHQQYNTAAITPTYQQLQQQQQQQQQQRAQQQQLHDPYAHYQQPQALRQQQQQQQQQQQQLLQQQAIKQASHLYPTATSQQQQMPPPQSPANPQQQALNSYNEMRSAILQNSHHPSGNSVDQYDQPQQQQHQPQQQSTNPTLVAAQQQQSHHSLLNNNASNGGISHSHHSNINNNGHGSQNQMLPPQMRRSAASVVAYDGNSKQQVAAGPGAAQNHLQQLYASPNYAAVTPSENSINVKQHASNGHMPNQQQQHVAGGSNIGKIADYDPLTDGPRVVPNAGRSSTTLVYSSEPRGNQGGNSVYPKRIGSVSDIDPANGIYGSLTAAEQAHQQQKHQQYYQQVQMMQQQEHPPQQQQMRQQPSYSSLQEKQSRQSTAMRVYRAIYDYEAQDVDEVSFREGDVIFEVESIDSGWMTGRVERTGKTGMLPANYVEQAVI,MAPPIT interaction score,CHES-1-like,0.887 (inactive)
same,MAPPIT interaction score,Mf,3.01 (inactive)
same,MAPPIT interaction score,mri,1.83 (inactive)
sgg (protein) MSGRPRTSSFAEGNKQSPSLVLGGVKTCSRDGSKITTVVATPGQGTDRVQEVSYTDTKVIGNGSFGVVFQAKLCDTGELVAIKKVLQDRRFKNRELQIMRKLEHCNIVKLLYFFYSSGEKRDEVFLNLVLEYIPETVYKVARQYAKTKQTIPINFIRLYMYQLFRSLAYIHSLGICHRDIKPQNLLLDPETAVLKLCDFGSAKQLLHGEPNVSYICSRYYRAPELIFGAINYTTKIDVWSAGCVLAELLLGQPIFPGDSGVDQLVEVIKVLGTPTREQIREMNPNYTEFKFPQIKSHPWQKVFRIRTPTEAINLVSLLLEYTPSARITPLKACAHPFFDELRMEGNHTLPNGRDMPPLFNFTEHELSIQPSLVPQLLPKHLQNASGPGGNRPSAGGAASIAASGSTSVSSTGSGASVEGSAQPQSQGTAAAAGSGSGGATAGTGGASAGGPGSGNNSSSGGASGAPSAVAAGGANAAVAGGAGGGGGAGAATAAATATGAIGATNAGGANVTDS,MAPPIT interaction score,CG9676,0.279 (inactive)
to (protein) MFAIAFAVVLCLLVSVDAKFPEDPKPCKYGDGECIMKLCNTLFSENSAEGDPGLNLMQLDPLKVDRMVISQGESSSPVGITLTFTDNLLYGIKDQRIVKVKGFGRDLTAKHEVKIVTKTFSLVGPYNIQGKVLILPISGTGQSNMTMVNVRAIVSFSGKPLVKNGETYLDVTDLKITMKPESSHYHFSNLFNGDKALGDNMNVFLNENSEAIYKETAKAIDRSFGKLYLGVVKGVFSKLPYAKFFADES,MAPPIT interaction score,CG9825,0.062 (inactive)
bol (protein) MHKIAAAPPPSATPGGGLETPLAAPKYGTLIPNRIFVGGISGDTTEADLTRVFSAYGTVKSTKIIVDRAGVSKGYGFVTFETEQEAQRLQADGECVVLRDRKLNIAPAIKKQPNPLQSIVATNGAVYYTTTPPAPISNIPMDQFAAAVYPPAAGVPAIYPPSAMQYQPFYQYYSVPMNVPTIWPQNYQENHSPLLHSPTSNPHSPHSQSHPQSPCWSIEDLRDTLPRV,MAPPIT interaction score,CG9106,3.9 (active)
Bre1 (protein) MSKRSADDATGSSCLVAAAAAGQPPIKKVHFEPHLIGPVSTLEEMDIKVLEFQNKKLAQRIEQRMRTEAELRHRIEQLEKRQTQDDAVLNVVNRYWNQLNEDIRVLLQRFDAETADELENRNENEVTTSFLAQLSTWDKEELDEKLANRVQVSKRAVAKIVQVIDRLMQRNEKITHVLKGDSLASAGSGSGAGAGGEEEQQQASGDAETTTSSAGVHALEETLKQTHIEIMSENHKLQNLNTSLHEKFHTMSLKMKEYQDAHTAKETENAELKNQIDELQYDLEKIHCRNDKLENHLAEAIEKLKAYHQIYGDPNKSTNSAKTPTTTGSGGATTSVNSQLLEELQKELEEYRELANNRLQELDKLHATHRETLKEVEKLKMDIRQLPESVIVETTEYKCLQSQFSVLYNESMQIKTMLDETRNQLQTSKNQHLRQIEVMESEELIAQKKVRSEMIQMEDVLALIRKEYETLRIEFEQNMAANEQTAPINREMRHLITSLQNHNGQLKGEVQRYKRKYKDTSTDNLKLRQELADALATLEGNKLQAATGAAGEEIKQENSTGVKEENSNNVSASGQTNQTNSGNDTNVAIKEENHISAEDEADDEASGKDVKDGIKQEKLSSGDAAAAEKKDSPGPGNSTSSATNSVPVKNEKDSKDGVKGKDVKAVESETVRDLKAQLKKALNDQKEMKLLLDMYKGVSKDQRDKVQLMATEKKLRSEIEELRQQLKKLQESKREERKKLADEEALRKIKQLEEQKYELQKQMANHKPTDNSWGSGAPGTANYTRPFVGSHEEEALLNEMEVTGQAFEDMQEQNSRLIQQLREKDDANFKLMSERIKANQLHKLLREEKTVLEDQMATATTQIEAMHIVLRKLEEKERSLQATVASIEKELMLRQQAMEMHKRKAIESAQSAADLKLHLEKYHAQMKEAQQVVAEKTSSLEAEAYKTKRLQEELAQFKRKAERMKKMEMSGTTIDEVMIEEIREYKETLTCPSCKVKRKDAVLSKCFHVFCYDCLRTRYETRQRKCPKCNCAFGANDYHRLYLQ,MAPPIT interaction score,CG9040,-0.0702 (inactive)
tap (protein) MAACYNAYSAGSQSFEFDEDDDDASFDSGYEKSFETEAQLSSRRRLDFGTPPTPAIPQPYSGGTWDAVPLSSPPAGFVGLLDTSSNHSTRSGRTLVEHLNSRATNGVFDPPLTSTPVKSPEDPNAPRPKRKYAVGKNRVTRSRSPTQVVKIKRFRRMKANDRERNRMHNLNDALEKLRVTLPSLPEETKLTKIEILRFAHNYIFALEQVLESGGSINLDLEKLQNFTLSGERITKELFDALFVNPQPYPLFGRMFPYGQGMAPLAQHQTAPASHAEQPPAMGGFQHGMDYPQQPPGFDFTGSMRFYHQQQQQPHQPHHLQPNPQQESSPQQFSQEKYDLFRGSFDAAANLHSTNLDSGIHQQSSFYSQTPPWKDYPEDQAHVHPVPHQHSYKNFAPQV,MAPPIT interaction score,CG8320,-0.175 (inactive)
